Experimental data: paper PMC5540273 (PLoS ONE, 2017)
Like-named read-outs stand apart in the source and are kept apart here.

Experiments:
TAOK2 = details: concentration: 1 μM, replicates: in singlicate; n = 1
TAOK3 = details: concentration: 1 μM, replicates: in singlicate; n = 1
TBK1 = details: concentration: 1 μM, replicates: in singlicate; n = 1
TEC = details: concentration: 1 μM, replicates: in singlicate; n = 1
TESK1 = details: concentration: 1 μM, replicates: in singlicate; n = 1
TGFBR1 = details: n = 1
TGFBR2 = details: concentration: 1 μM, replicates: in singlicate; n = 1
TIE1 = details: concentration: 1 μM, replicates: in singlicate; n = 1
TIE2 = test system: T1, TIE2; details: concentration: 1 μM, replicates: in singlicate; n = 1
T1 construct: gene TEK

TLK1 = details: concentration: 1 μM, replicates: in singlicate; n = 1
TLK2 = details: concentration: 1 μM, replicates: in singlicate; n = 1
TNIK = details: concentration: 1 μM, replicates: in singlicate; n = 1
TNK1 = details: concentration: 1 μM, replicates: in singlicate; n = 1
TNK2 = details: concentration: 1 μM, replicates: in singlicate; n = 1
TNNI3K = details: concentration: 1 μM, replicates: in singlicate; n = 1
TRKA = test system: T2, TRKA; details: concentration: 1 μM, replicates: in singlicate; n = 1
T2 construct: gene NTRK1

TRKB = details: concentration: 1 μM, replicates: in singlicate; n = 1
TRKC = test system: T3, TRKC; details: concentration: 1 μM, replicates: in singlicate; n = 1
T3 construct: gene NTRK3

TRPM6 = details: concentration: 1 μM, replicates: in singlicate; n = 1
TSSK1B = details: concentration: 1 μM, replicates: in singlicate; n = 1
[1] = concentration: 1 μM, replicates: in singlicate
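Also: KINOMEscan kinase panel screen.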

O=c1cc(N2CCOCC2)nc2n(Cc3cccc(F)c3)ccn12 [GSK2297430]
%Inh (TAOK2): 0%
%Inh (TAOK3): 0%
%Inh (TBK1): 0%
%Inh (TEC): 0%
%Inh (TESK1): 19%
%Inh (TGFBR1; [1]): 0%
%Inh (TGFBR2): 13%
%Inh (TIE1): 7%
%Inh (TIE2): 0%
%Inh (TLK1): 6%
%Inh (TLK2): 0%
%Inh (TNIK): 0%
%Inh (TNK1): 0%
%Inh (TNK2): 18%
%Inh (TNNI3K): 0%
%Inh (TRKA): 54%
%Inh (TRKB): 27%
%Inh (TRKC): 6%
%Inh (TRPM6): 0%
%Inh (TSSK1B): 12%

Cc1cn2c(=O)cc(N3CCOCC3)nc2n1Cc1cccc(Cl)c1Cl [GSK2334006]
%Inh (TAOK2): 0%
%Inh (TAOK3): 0%
%Inh (TBK1): 0%
%Inh (TEC): 12%
%Inh (TESK1): 17%
%Inh (TGFBR1; [1]): 15%
%Inh (TGFBR2): 0%
%Inh (TIE1): 50%
%Inh (TIE2): 19%
%Inh (TLK1): 17%
%Inh (TLK2): 0%
%Inh (TNIK): 0%
%Inh (TNK1): 0%
%Inh (TNK2): 12%
%Inh (TNNI3K): 0%
%Inh (TRKA): 17%
%Inh (TRKB): 0%
%Inh (TRKC): 0%
%Inh (TRPM6): 0%
%Inh (TSSK1B): 29%

CN(C(=O)c1ccc(-c2cc(-c3c[nH]nc3-c3ccccn3)ccn2)cc1)C1CCOCC1 [GW810083]
%Inh (TAOK2): 0%
%Inh (TAOK3): 0%
%Inh (TBK1): 0%
%Inh (TEC): 0%
%Inh (TESK1): 1%
%Inh (TGFBR1; 1 µM): 77%
%Inh (TGFBR2): 21%
%Inh (TIE1): 0%
%Inh (TIE2): 1%
%Inh (TLK1): 0%
%Inh (TLK2): 0%
%Inh (TNIK): 23%
%Inh (TNK1): 0%
%Inh (TNK2): 0%
%Inh (TNNI3K): 0%
%Inh (TRKA): 38%
%Inh (TRKB): 41%
%Inh (TRKC): 17%
%Inh (TRPM6): 0%
%Inh (TSSK1B): 0%

CCCCCc1nc2c(N)ncnc2n1CCCCC [SKF-97255]
%Inh (TAOK2): 18%
%Inh (TAOK3): 0%
%Inh (TBK1): 42%
%Inh (TEC): 6%
%Inh (TESK1): 14%
%Inh (TGFBR1; [1]): 3%
%Inh (TGFBR2): 11%
%Inh (TIE1): 0%
%Inh (TIE2): 19%
%Inh (TLK1): 0%
%Inh (TLK2): 20%
%Inh (TNIK): 0%
%Inh (TNK1): 19%
%Inh (TNK2): 0%
%Inh (TNNI3K): 0%
%Inh (TRKA): 0%
%Inh (TRKB): 0%
%Inh (TRKC): 0%
%Inh (TRPM6): 13%
%Inh (TSSK1B): 0%

Cn1ccc2ncnc(Oc3ccc(NC(=O)Nc4ccncc4)c(Cl)c3)c21
%Inh (TAOK2): 0%
%Inh (TAOK3): 0%
%Inh (TBK1): 22%
%Inh (TEC): 0%
%Inh (TESK1): 0%
%Inh (TGFBR1; [1]): 10%
%Inh (TGFBR2): 0%
%Inh (TIE1): 0%
%Inh (TIE2): 5%
%Inh (TLK1): 0%
%Inh (TLK2): 0%
%Inh (TNIK): 0%
%Inh (TNK1): 0%
%Inh (TNK2): 0%
%Inh (TNNI3K): 0%
%Inh (TRKA): 0%
%Inh (TRKB): 0%
%Inh (TRKC): 0%
%Inh (TRPM6): 0%
%Inh (TSSK1B): 0%

CNc1ncnc2[nH]ncc12 [SKF-18355]
%Inh (TAOK2): 24%
%Inh (TAOK3): 0%
%Inh (TBK1): 30%
%Inh (TEC): 0%
%Inh (TESK1): 10%
%Inh (TGFBR1; [1]): 47%
%Inh (TGFBR2): 0%
%Inh (TIE1): 0%
%Inh (TIE2): 2%
%Inh (TLK1): 0%
%Inh (TLK2): 0%
%Inh (TNIK): 17%
%Inh (TNK1): 0%
%Inh (TNK2): 0%
%Inh (TNNI3K): 0%
%Inh (TRKA): 0%
%Inh (TRKB): 0%
%Inh (TRKC): 0%
%Inh (TRPM6): 23%
%Inh (TSSK1B): 0%
